Results on eight molecules are retold here after PubChem BioAssay (NCI).

Test in all cases: NCI-60 one-dose screen, 48 h (100 = growth as untreated, 0 = no growth, -100 = all killed)
What all share (conditions): 10 µM unless noted

The subject of experiment [1] is SK-MEL-2 melanoma.
Experiment [2] deals with EKVX NSCLC.
Experiment [3] relates to SN12C renal.
Experiment [4] concerns UO-31 renal.
Experiment [5] concerns TK-10 renal.
For experiment [6], the system named is ACHN renal.
In experiment [7] the test system is CAKI-1 renal.
Experiment [8] relates to A498 renal.
The subject of experiment [9] is CCRF-CEM leukemia.
Experiment [10] relates to MOLT-4 leukemia.
The subject of experiment [11] is SR leukemia.
In experiment [12] the test system is OVCAR-8 ovarian.
Experiment [13] relates to OVCAR-5 ovarian.
Experiment [14] concerns OVCAR-4 ovarian.
Experiment [15] relates to SK-OV-3 ovarian.
Experiment [16] relates to IGROV1 ovarian.
Experiment [17] concerns OVCAR-3 ovarian.
The subject of experiment [18] is HS 578T breast.
For experiment [19], the system named is RPMI-8226 leukemia.
Experiment [20] deals with NCI/ADR-RES ovarian.

Each structure is given as a SMILES string. This is part of a sample that, as a whole, favours compounds with a hit. Of some 83,000 tested, about 20% had one in any assay.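 The test compound was applied at a single concentration to cells in 96-well plates for 48 hours, and percent growth was recorded.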 Values without a mark were called inactive. The source made the active and inactive calls. How the source made its calls: active means growth percent below 10; inactive means the rest.

As to `Cc1ccc(C(CC(=O)O)c2c(C)[nH][nH]c2=O)cc1` (stereo not drawn), the growth in experiment [1] is 113%; in experiment [2], 105%; in experiment [3], 98.2%; in experiment [4] it was 93%; in experiment [5], 98.6%; in experiment [6], 104%. Besides, the growth in experiment [7] was 101%; in experiment [8], 112%; in experiment [9] it was 97.1%; in experiment [10], 98.8%; in experiment [11], 99%; in experiment [12], 101%. In addition, the growth was 106% in experiment [13]; 111% in experiment [14]; 97.7% in [15]; 105% in experiment [16]; 109% in [17]; 109% in experiment [18].

Regarding `Cc1cc(=O)[nH]c(=O)n1Cc1cn(-c2c3ccccc3nc3ccccc23)nn1`, the growth in [1] is 107%; in experiment [2], 103%; in experiment [3], 88.7%; in experiment [4] it was 82.6%; in experiment [5], 96.1%; in experiment [6], 87.4%. Further, the growth in experiment [7] was 91%; in [8], 101%; in experiment [9], 64.7%; in experiment [10], 48.5%; in experiment [11], 11.4%; in experiment [19], 55.5%. In addition, the growth was 120% in experiment [13]; 106% in experiment [14]; 96.2% in experiment [15]; 33% in experiment [16]; 90.7% in [17]; 100% in experiment [18]. Besides, the growth in experiment [20] is 106%.

On to `Cc1ccc(-c2nc(N3CCN(CC(=O)Nc4ccc(Cl)c(C(F)(F)F)c4)CC3)c3ccccc3n2)cc1`, for which the growth in [1] was 110%; in experiment [2], 87.3%; in [3], 94.6%; in experiment [4] it was 65.6%; in experiment [5], 101%; in experiment [6], 95%. For the same molecule, the growth was 80.2% in experiment [7]; 74.6% in experiment [8]; 89.5% in experiment [9]; 62.6% in [10]; 87.2% in experiment [11]; 88.9% in experiment [12]. Besides, the growth in [13] was 89.9%; in [14], 102%; in experiment [15], 84.7%; in experiment [16] it was 99.8%; in experiment [17], 102%; in [18] it was 97.2%.

For the molecule `CCOC(=O)c1c2c(n(-c3ccc(C#N)cc3)c1-c1ccccc1)C=CCC2`, the growth in [1] was 79.6%; in experiment [2], 93.2%; in experiment [3] it was 101%; in experiment [4], 81.8%; in experiment [5], 96.5%; in experiment [6], 86.8%. In addition, the growth in experiment [7] is 76.4%; in experiment [8] it was 96.7%; in [9] it was 95.8%; in [10], 81.2%; in [11], 92.1%; in experiment [19] it was 85.8%. Moreover, the growth was 96.7% in [13]; 77.2% in [14]; 77.9% in experiment [16]; 105% in [17]; 99.3% in experiment [18]; 94% in [20].

Consider `COc1cc(C(=O)c2cnc(-c3cccc4[nH]ccc34)[nH]2)cc(OC)c1OC`, for which the growth is 39.9% in experiment [1]; 42.4% in experiment [2]; 31.1% in experiment [3]; 26.7% in [4]; 63.4% in [5]; 30.2% in experiment [6]. Besides, the growth was 16.7% in experiment [7]; -15.9% (active) in [8]; 10.3% in [9]; 14.2% in experiment [10]; 13.9% in experiment [11]; 15.8% in experiment [19]. Moreover, the growth in [13] is 50.1%; in [14] it was 38.9%; in [15] it was 35.6%; in experiment [16], 26.6%; in [17] it was -18.1% (active); in experiment [18] it was 30.9%. The growth in experiment [20] was 11.2%.

With `COc1ccc(-c2nc3sc(-c4ccc(Cl)cc4)cn3n2)cc1`, the growth is 106% in [1]; 47.5% in [2]; 5.26% (active) in experiment [3]; -7.46% (active) in [4]; -30.8% (active) in experiment [5]; -74% (active) in experiment [6]. For the same molecule, the growth is -3.32% (active) in [7]; -25.3% (active) in experiment [8]; 69.5% in experiment [9]; 82.6% in experiment [10]; 51.1% in experiment [11]; 44.9% in experiment [19]. In addition, the growth in experiment [13] is 52%; in experiment [14], -63.3% (active); in [15], 49.5%; in experiment [16], 7.07% (active); in experiment [17], 24.7%; in experiment [18] it was 27%. In experiment [20], the growth was 45.6%.

For the molecule `CCOC(=O)Nc1ccc(-c2nc(-c3cccc(OC)c3)c(-c3ccnc(Br)c3)[nH]2)cc1`, the growth in [1] is 38.3%; in experiment [2], 30.1%; in [3], 48.9%; in experiment [4], 16.3%; in [5], 71.4%; in [6] it was 24.3%. Besides, the growth was 32.7% in experiment [7]; 22.4% in experiment [8]; 16.7% in experiment [9]; 14.3% in [10]; 9.48% (active) in experiment [11]; 29.4% in [12]. In addition, the growth in experiment [13] was 66.9%; in experiment [14], 33.6%; in experiment [15], 67.3%; in experiment [16], 45.2%; in experiment [17] it was 33.3%; in [18], -5.11% (active).

For the molecule `COc1cccc(Cc2nn3cc(-c4ccccc4)nc3s2)c1`, the growth in [1] is 95.2%; in [2], 94.1%; in experiment [3], 96.3%; in [4] it was 74.6%; in experiment [5] it was 95.1%; in experiment [6], 96%. Further, the growth was 90.8% in experiment [7]; 99.5% in [8]; 30.2% in experiment [9]; 30.1% in experiment [10]; 16.3% in experiment [11]; 33.7% in [19]. Also, the growth in experiment [13] was 114%; in experiment [14], 98.4%; in experiment [15], 103%; in [16] it was 86.4%; in experiment [17], 85.5%; in [18], 106%. The growth in experiment [20] is 101%.
